Rows were chosen to be rich in hits. Some 2.4% of all compounds tested hit in one or more screens of this group.
TLR9-MyD88 inh: blocks human TLR9 binding to MyD88. Q9NR96+Q99836. CHO BLA complementation TLR9-MyD88, CCF4 FRET ratio. inhibition, % at 4.98 µM. 0.21% of 340,000 active. AID 504734;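 active = inhibition above the mean over all tested compounds plus 3 SD, cut at about 21% in these data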;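 note: 0% = DMSO only wells and 100% = clavulanate BLA inhibitor control wells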
Target sequence (Q99836 whole entry, looked up): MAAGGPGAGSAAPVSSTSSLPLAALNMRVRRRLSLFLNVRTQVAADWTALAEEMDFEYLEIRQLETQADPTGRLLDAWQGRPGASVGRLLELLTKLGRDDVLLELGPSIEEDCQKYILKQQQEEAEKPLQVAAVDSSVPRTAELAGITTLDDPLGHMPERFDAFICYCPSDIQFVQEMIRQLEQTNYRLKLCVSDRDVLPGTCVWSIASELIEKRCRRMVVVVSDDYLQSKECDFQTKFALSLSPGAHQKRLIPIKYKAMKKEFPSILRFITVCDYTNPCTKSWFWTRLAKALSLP
Target sequence (Q9NR96 whole entry, looked up): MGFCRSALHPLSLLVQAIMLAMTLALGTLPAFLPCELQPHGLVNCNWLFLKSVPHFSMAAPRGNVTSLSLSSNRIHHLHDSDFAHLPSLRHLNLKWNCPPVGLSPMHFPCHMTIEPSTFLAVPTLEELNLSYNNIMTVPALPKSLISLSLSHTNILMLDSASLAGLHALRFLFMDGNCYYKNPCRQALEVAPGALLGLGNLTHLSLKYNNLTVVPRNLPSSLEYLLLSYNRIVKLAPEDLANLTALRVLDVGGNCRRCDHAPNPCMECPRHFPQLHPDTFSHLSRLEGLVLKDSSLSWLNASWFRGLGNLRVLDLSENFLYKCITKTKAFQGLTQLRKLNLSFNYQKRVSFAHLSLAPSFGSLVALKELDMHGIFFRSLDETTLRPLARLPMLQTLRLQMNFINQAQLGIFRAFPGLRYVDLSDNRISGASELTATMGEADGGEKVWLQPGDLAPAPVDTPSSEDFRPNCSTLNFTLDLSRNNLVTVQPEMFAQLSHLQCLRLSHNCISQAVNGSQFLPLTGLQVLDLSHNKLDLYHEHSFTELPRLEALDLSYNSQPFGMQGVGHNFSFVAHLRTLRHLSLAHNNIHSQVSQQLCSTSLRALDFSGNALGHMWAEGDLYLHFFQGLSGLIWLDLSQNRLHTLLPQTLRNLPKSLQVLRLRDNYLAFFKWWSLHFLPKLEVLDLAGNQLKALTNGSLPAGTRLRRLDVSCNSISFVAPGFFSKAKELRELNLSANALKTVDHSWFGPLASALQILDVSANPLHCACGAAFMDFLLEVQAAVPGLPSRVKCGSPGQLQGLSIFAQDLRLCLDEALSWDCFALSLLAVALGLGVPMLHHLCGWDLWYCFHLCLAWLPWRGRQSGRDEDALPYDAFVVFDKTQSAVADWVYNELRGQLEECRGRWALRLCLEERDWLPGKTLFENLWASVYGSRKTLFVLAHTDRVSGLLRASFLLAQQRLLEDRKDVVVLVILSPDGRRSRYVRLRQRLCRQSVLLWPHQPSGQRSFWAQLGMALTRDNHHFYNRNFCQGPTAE
HSF-1 act: increases HSF-1 driven luciferase reporter signal. NIH3T3-HGL HSF-1 luciferase reporter, MG132, 8 h; 100% = twice DMSO control signal. activation, % at 9 µM. 1.7% of 300,000 active. AID 504408;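 active = mean replicate activation of at least 50% with a set share of replicates each reaching 50%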;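 note: 0% = median of the neutral control wells and 100% = twice that signal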
HSF1 inhib: HSF1 inhibition; NIH3T3-HGL HSE-luciferase, MG132-induced, luminescence 8 h; active compounds read low; activity change, negative = inhibition, % at 7.5 µM (by protocol); 0.77% of 300,000 active;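 active = more than half of replicate wells show activity change below -50%, luminescence cut by over half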;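 note: luciferase reports HSF-1 transcriptional activity via heat shock element; 0% = median of DMSO wells and -100% = zero luminescence signal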
TLR4 MyD88 comp: inhibitors of human TLR4-MyD88 binding | O00206+Q99836 | HeLa CL3-4 TLR4/MyD88 BLA complementation, FRET ratio | inhibition, % at 8.4 µM | 0.18% of 200,000 active; in the data active = inhibition above about 25%;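 note: 0% = vehicle and 100% = reference inhibitor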
NOD2 RIPK2 PPI: inhibitors of human NOD2-RIPK2 interaction; inhibition, % at 4.98 µM; AID 624267; CHO BLA complementation NOD2-RIPK2, CCF4 ratio; 0.38% of 360,000 active; in the data active = inhibition above about 21%;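 note: 0% = vehicle only and 100% = reference blocker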
* hit, by the source's call; · = not tested or not shown.

SMILES	TLR9-MyD88 inh	HSF-1 act	HSF1 inhib	TLR4 MyD88 comp	NOD2 RIPK2 PPI
COc1ccc(-c2cc(CS(=O)(=O)c3ccccc3)on2)cc1	-5	64*	19	-14	-6
Cn1c(SCc2ccccc2Cl)nc2ccccc21	-8	93*	40	-10	-10
COCC(COS(N)(=O)=O)Cc1ccccc1 (stereo not drawn)	-15	5	10	·	9
CCOC(=O)c1ccc(NC(=O)NS(=O)(=O)c2ccc(C)cc2)cc1	-9	-65	-58*	-6	0
CCCCN(C=O)c1c(CC)nc2c(OCC(=O)c3ccc(F)cc3)cccn12	·	·	·	·	10
CCCCN(C)C(=S)Nc1ccc2nc(N3CCN(CC)CC3)cc(C)c2c1	-1	-71	-64*	18	-21
Cc1ccc2c(c1)CCCO[C@]21O[C@H](CCO)C[C@H](O)[C@H]1O	·	·	·	·	-9
C#CCNCCS(=O)(=O)N(Cc1ccc(Br)cc1)[C@@H](C)C(=O)O	-1	·	·	·	-1
CC(C)(C)c1ccc(C(=O)CC(=O)c2cc(Cl)ccc2O)cc1	2	30	7	21	9
CCC(C)c1ccc(NC(=O)C2=CC=CN3CCS(=O)(=O)N=C23)cc1 (stereo not drawn)	1	·	·	·	1
CC(C)(C)C(=O)Nc1cccc(-c2cc(-c3c(Cl)cccc3Cl)no2)c1	7	54*	19	·	-5
COc1ccc2[nH]cc(C=O)c2c1	-12	-9	-3	-8	-4
C[C@@H]1C[C@@H]2OC(=O)[C@]3(C)[C@H]2[C@@H](OC3(C)O)[C@]2(C)C(=O)C=C[C@H]12 (stereo partly drawn)	2	1	3	·	-5
CCN(CCNC(=O)CCCn1nc(C)n2c(cc3sccc32)c1=O)c1ccccc1	-3	74*	49	-4	-1
CCOC(=O)C1CCN(C(=O)COC(=O)CNC(=O)c2ccc(C(C)(C)C)cc2)CC1	6	·	·	·	2
O=C(O)Cc1sc(NCc2ccco2)nc1-c1ccccc1	-17	8	7	·	-3
O=c1[nH]c(CSc2ccccn2)nc2ccccc12	1	75*	34	8	-8
COc1ccc2oc(=O)c(N3C(=O)c4ccccc4C3=O)cc2c1	-4	-72	-66*	·	-4
CCn1c(SC)nnc1C1CCCN(CC(=O)Nc2ccccc2N2CCOCC2)C1 (stereo not drawn)	8	67*	15	·	-12
C=C(C)Cn1c(SCC(=O)O)nnc1-c1ccc(OC)cc1	-1	59*	17	-10	-7
CCCN1Cc2cccc(C(=O)N3CCN(c4ccc(OC)cc4)CC3)c2C1=O	2	-69	-60*	-3	6
Cc1sc(NC(=O)c2ccccc2)c(C#N)c1-c1ccccc1	0	57*	33	-4	-6
CC(/C=C/c1ccco1)=N\NC(=O)COc1ccc(C)c(C)c1	-3	78*	67	-1	-6
CCn1cc(Cl)c(C(=O)Nc2cccc(CN3CCOCC3)c2)n1	7	·	·	·	3
COc1ccc(-c2cn3cccc(C)c3n2)cc1Br	2	62*	41	-5	-6
SMILES	TLR9-MyD88 inh	HSF-1 act	HSF1 inhib	TLR4 MyD88 comp	NOD2 RIPK2 PPI
COc1cc(/C=N/NS(=O)(=O)c2ccc(C)cc2)ccc1OCc1ccc(C(=O)O)cc1	0	-78	-75*	-1	3
Cc1cccc(Nc2nc(-c3ccc4c(c3)OCCO4)cs2)c1	-6	-58	-54*	6	-7
CCc1cccc2sc(N(CCCN3CCOCC3)C(=O)CS(=O)(=O)c3ccccc3)nc12	-9	5	5	·	5
COc1ccccc1NS(=O)(=O)c1cccc(C(=O)N2CC(C)OC(C)C2)c1 (stereo not drawn)	0	0	-4	·	-2
CCN(CC)CCN1C(=O)C(=O)/C(=C(/O)c2cnn(-c3ccccc3)c2C)C1c1ccc(C)o1 (stereo not drawn)	-12	35	3	0	4
COc1ccc(CCNC(=O)CSc2nc3c(c(=O)n(C)c(=O)n3C)n2C)cc1OC	8	14	0	-2	-8
COc1ccc(S(=O)(=O)N2CCCCCC2)cc1Br	-10	-12	0	2	-10
CC(=O)NC(c1ccc(F)c(F)c1)c1nc(-c2ccncc2)cs1 (stereo not drawn)	·	·	·	·	-2
COc1ccc(S(=O)(=O)n2nc(-c3cc(OC)c(OC)c(OC)c3)cc2N)cc1OC	-6	·	·	-4	-9
Cc1cc(Cl)cc(Br)c1OCCCN1C(=O)NC(C)(C)C1=O	6	75*	32	-10	1
CCN(CC)CCN1C(=O)c2oc3ccccc3c(=O)c2C1c1ccc(C)cc1 (stereo not drawn)	1	13	2	3	0
COc1cccc(CN(C)CC(=O)NCc2ccc(F)cc2)c1OC	-5	4	-2	·	-7
COc1cc(C(Nc2ccccn2)c2ccc3ccc(C)nc3c2O)cc(OC)c1O (stereo not drawn)	-11	183*	130	-7	6
COC(=O)CSc1nc2cc(C)ccc2cc1C#N	-11	65*	38	6	6
CC(Oc1ccccc1)C(=O)N=Nc1c(O)[nH]c2ccc(Br)cc12 (stereo not drawn)	-5	70*	25	2	2
COc1cc(/C=N/NC(=O)CCN2CCCCC2)ccc1O	16	-1	-9	-4	2
COc1cc(/C=C/C(=O)N2CCOCC2)ccc1OCc1ccccc1	-3	75*	46	-4	1
CC(NC(=O)CCc1ccccc1)c1ccc2c(c1)OCO2 (stereo not drawn)	6	28	0	·	5
O=C(CSc1ncnc2c1nnn2-c1ccc(F)cc1)NCC1CCCO1 (stereo not drawn)	-2	74*	46	13	-4
O=C(O)c1ccc(/C=N/NC(=O)C(O)(c2ccccc2)c2ccccc2)cc1	8	27	7	·	-11
CN(C1=C(NC(=O)c2ccccc2)C(=O)c2ccccc2C1=O)C1CCS(=O)(=O)C1 (stereo not drawn)	5	66*	26	1	-6
COc1ccc2c(c1)CCc1c(C(=O)NCc3cccnc3)noc1-2	4	10	4	6	1
Cc1noc(C)c1NC(=O)N(C)C[C@H]1OCc2cnnn2CCCC(=O)N([C@H](C)CO)C[C@@H]1C	-6	·	·	·	-7
O=c1[nH]c(CSc2ccccn2)nc2c1cnn2-c1ccccc1	-6	57*	27	-8	-1
CCC1(c2ccc(Cl)cc2)NC(=S)N(c2ccc(C)c(C)c2)N1 (stereo not drawn)	2	48	19	·	-7
CC#Cc1cc2c(cc1O)CCC1C2CCC2(C)C(O)CCC12 (stereo not drawn)	-6	·	·	·	5
O=C(NC(=S)N1CCc2ccccc21)c1ccc(Br)o1	-5	52*	37	-7	-18
NS(=O)(=O)c1ccc(CCNCC#Cc2ccccc2)cc1	-5	-76	-71*	·	2
